Most compounds without a hit are left out; they make up all but 0.38% or so of the library.
EPAC2 agonist = activates human EPAC2 exchange factor; hit rate 0.079% among 360,000; EPAC2 activation, biochemical qHTS; response scale: 100% = 6.5 mM cAMP response; Potency, µM (doses to about 154 µM), for the others: top-dose activation, most hits filed as activators; Q8WZA2; note: nearly all actives have a fitted effect of over 50% in size
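Exchange assay: 100 nM EPAC2 with 250 nM Rap1B-BODIPY-GDP and 50 uM GDP. Fluorescence (ex 480/em 540 nm) read every 5 min for 30 min at room temperature. Data normalized to 6.5 mM cAMP as agonist control.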
EPAC2 antagonist = EPAC2 (human) antagonism. Potency, µM (titrated, usually from 114 µM), inactives show top-dose activity, negative = inhibition, hits mostly inhibitors. hit rate 0.18% among 360,000. Q8WZA2. EPAC2 GEF exchange of Rap1B-BODIPY-GDP, fluorescence; note: % is set by controls: 0 for no effect and ±100 for the full control effect; nearly all actives have a fitted effect of over 45% in size
EPAC1 antag = EPAC1 (human) antagonism. O95398. EPAC1 GEF assay, Rap1b-BODIPY-GDP exchange fluorescence. Potency, µM (top dose mostly 115 µM), for inactives: top-dose activity change, negative = inhibition, actives largely listed as inhibitors. hit rate 0.14% among 360,000;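 note: plate controls were vehicle for no effect and positive control for full effect; nearly all actives have a fitted effect of over 50% in size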
EPAC1 agonist = agonists of human EPAC1; O95398; EPAC1 agonist qHTS, biochemical assay; response scale: 100% = response to 6.5 mM cAMP; Potency, µM (highest dose often 154 µM), inactives show at the highest dose activation, usual class: activators; hit rate 0.073% among 360,000; AID 720707; note: nearly all actives have a fitted effect of over 60% in size
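Normalized to 6.5 mM cAMP, activity reflects EPAC1-catalysed release of BODIPY-GDP from Rap1B, followed kinetically over 30 min at 480 nm excitation, 540 nm emission. Reaction contained 100 nM EPAC1, 250 nM Rap1B-BODIPY-GDP, 50 uM GDP.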
Numbers without * were called inactive; i = inactive; ? = inconclusive; [ ] = another dose, or the depositor's remark. Calls come from the whole dose curve; as a rule, active = well fitted curve in the direction sought with a large enough effect; inconclusive = small, poorly fitted or top-dose-only effect, or another doubt; inactive = no such curve, though single readings can be large; an effect the other way counts as inactive or inconclusive. Potency is the fitted concentration of half-maximal effect.

SMILES | EPAC2 agonist | EPAC2 antagonist | EPAC1 antag | EPAC1 agonist
O=C1S/C(=C\c2ccc(N3CCOCC3)o2)C(=O)N1Cc1ccc(F)cc1 | 112µM* | -3% | 1% | 7%
Cc1cc2ccccn2c1C(=O)c1ccccc1Br | 21% | 13µM* | 1% | 5%
COC(=O)c1ccccc1-c1c2ccc(=N)cc-2oc2cc(N)ccc12 | 0% | ? | 32µM* | -9%
CCOC(=O)c1cccc(C2=CC(=O)C[C@H](c3ccc(OC)c(OC)c3)C2)c1 | 5% | -29% | -2% | 7%
CC(C)(C)NC(=O)C(c1cc2ccccc2o1)n1c(=O)c(-c2ccco2)nc2ccccc21 (stereo not drawn) | -1% | -9% | -24% | -5%
O=C1CCCC2=C1C(c1ccc(Br)cc1)c1c([nH]c(=S)[nH]c1=O)N2 (stereo not drawn) | -2% | 11% | 10% | 1%
COc1ccc(-n2c(C)cc(C(=O)CCl)c2C)cc1 | 11% | 7.9µM* | -30% | 8%
CCOCc1c(C(=O)NCC(c2ccco2)N2CCCC2)oc2ccccc12 (stereo not drawn) | 10% | 2% | -4% | 6%
Cc1coc2c1C(=O)C(=O)c1c-2ccc2c(C)cccc12 | -1% | 4% | 79µM* | -2%
N#Cc1c(NC(=O)C2CC=CCC2C(=O)O)sc2c1CCCCCC2 (stereo not drawn) | 2% | -26% | 79µM* | 11%
COc1ccccc1NS(=O)(=O)c1cccc(-n2c(O)c(C=Nc3ccccc3C(=O)O)c3ccccc3c2=O)c1 | 2% | ? | 56µM* | 5%
O=C(CSc1ccc(-c2ccco2)nn1)c1cccc([N+](=O)[O-])c1 | 4% | 17% | 20µM* | 0%
COc1ccc(N=C2S/C(=C\c3ccc(OC(C)C(=O)O)c(OC)c3)C(=O)N2CCc2c[nH]c3ccccc23)cc1 (stereo not drawn) | 6% | 5% | 2% | 9%
COc1cccc2c1C(=O)c1ccc3ccccc3c1C2=O | 12% | -2% | -1% | 1%
CN(C)c1cccc(NC(=O)c2cccc3c(-c4ccc(F)c(F)c4)coc23)c1 | 7% | 10% | -4% | -1%
COc1ccc(CCC(=O)Nc2c(-c3ccc(N(C)C)cc3)[nH][nH]c2=O)cc1 | ? | -18% | 50µM* | 15%
NC(=O)c1ccc(-n2nnnc2SCC(=O)c2ccc(O)c(O)c2)cc1 | 6% | 1% | ? | 1%
Cc1ccc2oc(=O)c(/C=C(\O)c3ccco3)nc2c1 | 100µM* | 214% | 14% | 10%
Cc1ccccc1CCNC(=O)c1ccc(Cl)c(S(=O)(=O)N2CC(C)OC(C)C2)c1 (stereo not drawn) | 7% | -6% | -3% | -18%
CC1(C(=O)NCC2CCCCC2)CCN1C(=O)Cc1ccc(-c2ccccc2)cc1 (stereo not drawn) | 7% | ? | -20% | -6%
COc1ccc(/C=C2/SC(=O)N(CCC(=O)Nc3ccc(S(=O)(=O)Nc4nccs4)cc3)C2=O)cc1 | 14% | -1% | 50µM* | -10%
CC(NC(=O)Nc1ccc(O)cc1)(C(F)(F)F)C(F)(F)F | -19% | ? | 79µM* | -2%
O=C(CS(=O)(=O)c1ccccc1)Nc1ccc(Cl)cn1 | 5% | 0% | 16% | 10%
Cc1ccc(-n2c(O)c(C=Nc3ccccc3-c3n[nH]c(=S)[nH]c3=O)c3ccccc3c2=O)cc1C | 0% | -22% | 50µM* | 8%
CCOC(=O)/C(=C\c1ccc(N2CCC(c3ccccc3)=N2)cc1)C(C)=O | 100µM* | 169% | 11% | ?
SMILES | EPAC2 agonist | EPAC2 antagonist | EPAC1 antag | EPAC1 agonist
COc1ccc(-n2nnnc2SCC(=O)c2ccc(O)c(O)c2)cc1 | 10% | -2% | 45µM* | 1%
Cc1onc(-c2c(Cl)cccc2Cl)c1COC(=O)c1ccc([N+](=O)[O-])cc1 | 0% | -9% | 10% | 8%
CCN1CCN(c2ccc(NC(=O)CC3OC(=O)c4ccccc43)cc2C)CC1 (stereo not drawn) | 3% | -5% | 0% | 3%
N#Cc1ccccc1OCc1cccc(S(=O)(=O)N2CCOCC2)c1 | 16% | -12% | 2% | 11%
CC(C)CC1C(=O)N(Cc2cn(CCC3OCCO3)nn2)CCS(=O)(=O)N1Cc1ccc(-c2ccc(F)cc2)cc1 (stereo not drawn) | 1% | 13µM* | -8% | -15%
N#C/C(=C\c1ccc(N2CCOCC2)c([N+](=O)[O-])c1)c1nc2ccccc2[nH]1 | 1% | -11% | 11% | 11%
C[C@H](CO)N1C[C@H](C)[C@@H](CN(C)S(=O)(=O)c2ccccc2)Oc2c(NC(=O)NC3CCCCC3)cccc2C1=O | 8% | 3% | -6% | -22%
Cc1cccc(C(=O)OCC(=O)NCCN2C(=O)CSC2=O)c1[N+](=O)[O-] | 2% | 17% | -7% | 1%
CC(C)(C)OC(=O)NCCCCCNC(=O)c1[nH]cnc1C(=O)Nc1cc(Br)ccc1F | -3% | -5% | -8% | -17%
O=C(NS(=O)(=O)c1ccc2ccc(S(=O)(=O)NCCSc3ccccc3)cc2c1)c1cccc2ccccc12 | 3% | ? | 56µM* | -1%
COc1ccc(S(=O)(=O)Nc2ccc(OCC(=O)O)cc2)c2ccccc12 | 7% | 89µM* | -15% | 8%
Cc1noc(/C=C/c2cccnc2)c1[N+](=O)[O-] | 6% | 27% | 11% | -3%
COc1ccccc1C(C(=O)c1ccccc1)c1ccc(O)cc1 (stereo not drawn) | 1% | 56µM* | -16% | 3%
Cc1cccc(Cn2c(=O)oc3ccc(C)cc32)c1 | -3% | 79µM* | -3% | -4%
Cc1cccc(C(=O)N=c2c(C#N)cc3c(=O)n4cccc(C)c4nc3n2Cc2ccco2)c1 | -1% | 0% | 50µM* | 0%
O=C1S/C(=C\c2ccc(O)c([N+](=O)[O-])c2)C(=O)N1Cc1cccc([N+](=O)[O-])c1 | -2% | ? | ? | 10%
COc1ccc(CC(=O)Nc2cc(S(=O)(=O)Nc3ccc(OC)cc3)ccc2OC)cc1 | 12% | -12% | -15% | 11%
Oc1ccc(N=Cc2ccc(OCc3ccccc3)cc2)cc1 | 14% | ? | 25µM* | 17%
CC(=O)OC[C@H]1O[C@@H](Oc2cc3ccc(=O)oc3cc2OC(C)=O)[C@H](OC(C)=O)[C@@H](OC(C)=O)[C@@H]1OC(C)=O | 7% | 4% | -4% | -16%
Oc1c(Br)cc(/C=N/Nc2ccc(Cl)nn2)cc1Br | -2% | -7% | 25µM* | -4%
O=c1c(O)c(-c2cc(O)c(O)c(O)c2)oc2cc(O)cc(O)c12 | 8% | 8.9µM* | 16µM* | -26%
Cc1cccc(-n2c3nc(=O)[nH]c(=O)c-3cc3cc([N+](=O)[O-])ccc32)c1 | -5% | -1% | 4% | 4%
O=C(Nc1nc2c(s1)CN(Cc1ccccc1)CC2)C1CCC1 | 2% | 1% | -4% | -4%
Cc1ccccc1C(=O)/C(C#N)=N/Nc1c(C)n(C)n(-c2ccccc2)c1=O | -68% | 79µM* | -7% | -11%
OCCOCCN1CCN(C2=Nc3ccccc3Sc3ccccc32)CC1 | 3% | 2% | -9% | 4%
Cc1c(NC(=O)COC(=O)c2cccc(F)c2)c(=O)n(-c2ccccc2)n1C | 15% | 8% | 10% | -6%

Source: PubChem BioAssay
